# Test results from PubChem BioAssay (NCATS).
# Inconclusive results are not listed. Unmarked numbers belong to inactive results. Calls come from the whole dose curve; as a rule, active = well fitted inhibition curve with a large enough effect; inconclusive = small, poorly fitted or top-dose-only effect; inactive = no such curve, though single readings can be large or run the other way.
# Target: Protein phosphatase 1D (Homo sapiens) (UniProt O15297)
# Assay: RapidFire Mass Spectrometry qHTS Assay for Modulators of WT P53-Induced Phosphatase 1 (WIP1) (AID 1347424)
# Details: WIP1 dephosphorylation of phosphopeptide, RapidFire MS; series mostly up to 63 µM; activity change, negative = inhibition: at the top concentration
# From the text: Assay Provider (PI): Nathan Coussens Ph. D.
# National Center for Advancing Translational Sciences (NCATS), Rockville, MD
# National Institute of Health (NIH), Bethesda, Maryland
# WT P53-Induced Phosphatase 1 (WIP1) is a member of the magnesium-dependent serine/threonine protein phosphatase (PPM) family and is induced by P53 in response to DNA damage. In several human cancers, the WIP1 protein is overexpressed, which is generally associated with a worse prognosis. Although WIP1 is an attractive therapeutic target, no potent, selective, and bioactive small-molecule modulator with favorable pharmacokinetics has been reported. Phosphatase enzymes are among the most challenging targets for small molecules because of the difficulty of achieving both modulator selectivity and bioavailability. Another major obstacle has been the availability of robust and physiologically relevant phosphatase assays that are suitable for high-throughput screening.
# Here, we describe two orthogonal biochemical WIP1 activity assays that utilize phosphopeptides from native WIP1 substrates. We optimized a RapidFire MS assay to quantify the enzymatically dephosphorylated peptide reaction product in a 384-well format. Additionally, a redshifted Rhodamine-PBP fluorescence assay was optimized in a 1,536-well format to enable real-time WIP1 activity measurements through the detection of the orthogonal reaction product, Pi. We validated these two optimized assays by quantitative high-throughput screening against the National Center for Advancing Translational Sciences (NCATS) Pharmaceutical Collection and used secondary assays to confirm and evaluate inhibitors identified in the primary screen.
# SEQUENCE No. (e.g., 1, 2, 3, etc.); […] (e.g., Cells, Incubation, Reagent, etc.); VALUE; DESCRIPTION
# 1; Reagent; 50 uL; dispensed assay buffer: 0.1% formic acid in water (10 uL : 40 uL) solution in column 1
# 3; Library Compounds; 63 nL; library compounds in DMSO, columns 3-24
# 4; Control Compounds; 63 nL; DMSO in wells I-P, columns 1-2, GSK830371 (10 uM, final) in wells A-H, column 2
# 5; Time; 1 hr; incubation
# 6; Substrate; 2 uL; VEPPL-pS-QETFS (10 uM) in assay buffer, column 2-24
# 7; Time; 5 min; incubation
# 8; Reagent; 2 uL; 0.5% formic acid in water, columns 2-24
# 9; Reagent; 38 uL; VEPPL-S-QETF*S in 0.1% formic acid, columns 2-24
# 10; Detection; mass spec; RapidFire mass spectrometry
# NOTES (numbers refer to sequence above)
# 1, 2, 6; dispensed reagent in White Nunc 384-well PP microplates (264573); assay buffer: 50 mM Tris-HCl pH 7.5, 30 mM MgCl2, 1 mM TCEP, 0.1 mM EGTA, 75 ug/mL BSA.
# 2, 6, 8, 9; Dispensed with BioRaptr (Beckman Coulter)
# 2, 6, 9; Final concentrations: 10 nM WIP1; 2 uM VEPPL-pS-QETFS; 1 uM VEFFL-S-QETF*S
# 3 & 4; Kalypsys Pintool transfer (Wako USA), Tip wash sequence: water, DMSO, methanol, 20 sec vacuum dry.
# 5 & 7; incubation at room temperature
# 10; RapidFire mass spectrometry read using the Agilent RapidFire 360 (Clausse, 2019)
# Clausse V, et al. Physiologically relevant orthogonal assay for the discovery of small-molecule modulators of WIP1 […] in high-throughput screens. J Biol Chem. 2019, 294(46): 17654-17668. doi:10.1074/jbc.RA119.010201
# Sequence of Protein phosphatase 1D (Homo sapiens) (O15297 whole entry, looked up): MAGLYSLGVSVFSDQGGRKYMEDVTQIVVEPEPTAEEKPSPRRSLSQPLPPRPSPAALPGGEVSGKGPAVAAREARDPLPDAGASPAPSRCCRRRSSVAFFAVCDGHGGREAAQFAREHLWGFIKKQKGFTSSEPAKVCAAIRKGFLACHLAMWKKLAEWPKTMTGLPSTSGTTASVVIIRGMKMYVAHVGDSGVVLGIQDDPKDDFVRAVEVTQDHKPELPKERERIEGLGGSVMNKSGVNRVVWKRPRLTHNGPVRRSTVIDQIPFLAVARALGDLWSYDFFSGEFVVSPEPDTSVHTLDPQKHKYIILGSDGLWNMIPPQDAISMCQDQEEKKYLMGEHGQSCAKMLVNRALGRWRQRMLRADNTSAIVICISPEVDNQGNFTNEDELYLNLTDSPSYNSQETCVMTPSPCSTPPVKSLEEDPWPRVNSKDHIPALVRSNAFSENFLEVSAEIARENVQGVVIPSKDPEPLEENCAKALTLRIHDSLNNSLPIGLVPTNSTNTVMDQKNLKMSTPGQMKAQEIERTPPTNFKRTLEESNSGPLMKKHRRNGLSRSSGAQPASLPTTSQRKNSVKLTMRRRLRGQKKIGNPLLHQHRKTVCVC
row,Structure (SMILES),"activity change, negative = inhibition"
1,OCc1cccnc1,19.3%
2,CC(=O)OCC[N+](C)(C)C,0.592%
3,C[C@@H]1C[C@H]2[C@@H]3CCC4=CC(=O)C=C[C@]4(C)[C@@]3(F)[C@@H](O)C[C@]2(C)[C@@]1(O)C(=O)COC(=O)c1ccncc1,-8.07%
4,CC(C)(C)NCC(O)COc1ccccc1OCC1CCCO1 (stereo not given),-10.9%
5,Nc1ncnc2nc[nH]c12,-4.04%
6,CC(=O)[C@H]1CC[C@H]2[C@@H]3C=CC4=CC(=O)CC[C@@]4(C)[C@@H]3CC[C@]12C,18.1%
7,CC(C(=O)O)c1ccc(/C=C2\CCCCC2=O)cc1 (stereo not given),5.51%
8,CC(=O)N[C@@H](CCC(N)=O)C(=O)O,9.6%
9,c1ccc(C(O[C@H]2CCCN(CCc3ccc4c(c3)OCO4)C2)c2ccccc2)cc1,67.5%
10,C[N+]1(CC2COC(c3ccccc3)(c3ccccc3)O2)CCCCC1 (stereo not given),-6.73% [at 26.6 µM]
11,CC(CC1c2ccccc2CCc2ccccc21)CN(C)C (stereo not given),24.1%
12,Cc1c(F)cc2c(=O)c(C(=O)O)cn3c2c1CCC3C (stereo not given),-1.06%
13,CN(CC1(C)CCCO1)S(=O)(=O)c1ccc(Cl)c(S(N)(=O)=O)c1 (stereo not given),5.54%
14,CCCCCC[C@@H](CCC)C(=O)O,3.48%
15,CC1CN(c2cc3c(cc2F)c(=O)c(C(=O)O)cn3-c2ccc(F)cc2F)CCN1 (stereo not given),-2.72% [at 6.17 µM]
16,CCOC(=O)C(O)c1ccccc1 (stereo not given),10.8%
17,CO/N=C(/C(=O)N[C@@H]1C(=O)N2C(C(=O)OCOC(=O)C(C)(C)C)=C(C)CS[C@H]12)c1csc(N)n1,-1.26%
18,CC1(C)O[C@@H]2C[C@H]3[C@@H]4C[C@H](F)C5=CC(=O)C=C[C@]5(C)[C@@]4(F)[C@@H](O)C[C@]3(C)[C@]2(C(=O)CO)O1,17.7%
19,COC(=O)c1c(Cl)c(Cl)c(C(=O)OC)c(Cl)c1Cl,1.73% [at 128 µM]
20,CNC(=O)c1cnn(-c2nc(N)c3ncn([C@@H]4O[C@H](CO)[C@@H](O)[C@H]4O)c3n2)c1,-1.69%

row,Structure (SMILES),"activity change, negative = inhibition"
1,O=[N+]([O-])c1nccn1CO[C@@H](CO)[C@H](O)CO,-3.32%
2,O=C(c1ccccc1)c1ccccc1,8.3%
3,CC(=O)Nc1ccn(C2COC(COC(=O)c3ccccc3)O2)c(=O)n1 (stereo not given),5.93%
4,C[C@@]12CCC[C@H]1[C@@H]1CC[C@H]3C[C@@H](O)CC[C@]3(C)[C@H]1CC2,27.5%
5,CCN(CC)CCN,4.99%
6,CC1c2ccccc2CN1NC(=O)c1ccc(Cl)c(S(N)(=O)=O)c1 (stereo not given),-1.65%
7,O=C(OCC(O)CO)c1ccccc1Nc1ccnc2c(C(F)(F)F)cccc12 (stereo not given),16.1%
8,Cn1cc(S(C)=O)c(=O)c2ccc(F)cc21 (stereo not given),18.7%
9,CC(=O)Nc1c(I)c(NC(C)=O)c(I)c(C(=O)O)c1I,1.83%
10,CCN1CCN(c2cc(-c3ccc(F)cc3)c3c(n2)CCCCCC3)CC1,18.2% [at 26.6 µM]
11,O=C(O)Cc1ccccc1Oc1ccc(Cl)cc1Cl,-0.423%
12,CCC1=C[C@@H]2CN(C1)Cc1c([nH]c3ccccc13)[C@@](C(=O)OC)(c1cc3c(cc1OC)N(C)[C@H]1[C@@](O)(C(=O)OC)[C@H](OC(C)=O)[C@]4(CC)C=CCN5CC[C@]31[C@@H]54)C2,34.5%
13,CO/N=C(\C(=O)O)c1csc(NC(=O)CCl)n1,-2.84%
14,O=C1NCCN1CCN1CCC(c2cn(-c3ccc(F)cc3)c3ccc(Cl)cc23)CC1,40.9%
15,O=C(CCCCCCCCC#CI)Oc1ccccc1,5.49%
16,C[C@H]1C[C@@H]2[C@H]([C@@H](O)C[C@@]3(C)[C@H]2CC[C@]3(O)C(=O)CO)[C@@]2(C)C=CC(=O)C=C12,6.17%
17,CCCC(=O)Nc1ccc(O)c(C(C)=O)c1,1.01%
18,CCCc1ncc(C(=O)O)s1,-0.325%
19,CC(=O)N(CC(O)CO)c1c(I)c(C(=O)NCCO)c(I)c(C(=O)NCC(O)CO)c1I (stereo not given),3.45%
20,CCCCOC(=O)CCCCCCCCC(=O)OCCCC,3.15%
